PubChem BioAssay AID1159580 (chemical genetic matrix, 2015)
Screen size: about 5,500 compounds; about 2,000 (36%) were called active. Not shown: some 18% with an inconclusive outcome. Cut-off read from the data, not from the text of the source: active = normalized growth mostly below about 0.91 (no sharp cut-off); inconclusive = no clear call, values can overlap the other calls; inactive = mostly above about 0.92. Some of the results follow.

Assay: chemical genetic growth profiling, strain panel (AID 1159580);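 note: tested at 20 µM; growth read once vehicle control cultures reached saturation at 30 °C; 1 = growth at the plate median or of vehicle wells; lower values mean less growth of the strain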
Conditions: S. cerevisiae deletion strains, growth OD

Measured: normalized growth

N[C@H](CO)Cc1ccccc1
inactive: locus YAL021C, strain ccr4, stronger effect = lower value 1.01 | locus YAL026C, strain drs2, stronger effect = lower value 1.02 | locus YAL030W, strain snc1, stronger effect = lower value 1.03 | locus YBL061C, strain skt5, stronger effect = lower value 1.03 | locus YBR009C, strain hhf1, stronger effect = lower value 1.03 | locus YBR023C, strain chs3, stronger effect = lower value 1.02 | locus YBR171W, strain sec66, stronger effect = lower value 1.02 | locus YBR231C, strain swc5, stronger effect = lower value 1.02 | locus YBR279W, strain paf1, stronger effect = lower value 1.01 | locus YCL011C, strain gbp2, stronger effect = lower value 1.01 | locus YCL016C, strain dcc1, stronger effect = lower value 0.998 | locus YCL061C, strain MRC1, stronger effect = lower value 1.02 | locus YCL069W, strain vba3, stronger effect = lower value 1.02 | locus YCR088W, strain abp1, stronger effect = lower value 1.01 | locus YDL005C, strain med2, stronger effect = lower value 1.01 | locus YDL040C, strain nat1, stronger effect = lower value 1.02 | locus YDR001C, strain nth1, stronger effect = lower value 1.02 | locus YDR069C, strain doa4, stronger effect = lower value 1.04 | locus YDR137W, strain rgp1, stronger effect = lower value 1.01 | locus YDR159W, strain sac3, stronger effect = lower value 1.06 | locus YDR195W, strain ref2 1.02 | locus YDR297W, strain sur2, stronger effect = lower value 1.05 | locus YDR334W, strain swr1, stronger effect = lower value 1.02 | locus YDR335W, strain msn5, stronger effect = lower value 1.01 | locus YDR392W, strain spt3, stronger effect = lower value 0.927 | locus YEL003W, strain gim4, stronger effect = lower value 1.03 | locus YEL037C, strain rad23, stronger effect = lower value 1.01 | locus YEL061C, strain CIN8 (second series), stronger effect = lower value 1.02 | locus YER015W, strain faa2, stronger effect = lower value 1.03 | locus YER016W, strain bim1, stronger effect = lower value 1.03 | locus YER111C, strain swi4, stronger effect = lower value 1.02 | locus YER155C, strain BEM2 (second series), stronger effect = lower value 1.02 | locus YFR010W, strain ubp6, stronger effect = lower value 1.04 | locus YGL167C, strain pmr1, stronger effect = lower value 1.02 | locus YGL173C, strain kem1, stronger effect = lower value 1.03 | locus YGL227W, strain vid30, stronger effect = lower value 1.03 | locus YGL240W, strain doc1, stronger effect = lower value 1.02 | locus YGL253W, strain hxk2, stronger effect = lower value 1.03 | locus YHR013C, strain ard1, stronger effect = lower value 1.03 | locus YHR027C, strain rpn1, stronger effect = lower value 1.02 | locus YHR030C, strain SLT2, stronger effect = lower value 1.07 | locus YHR079C, strain IRE1, stronger effect = lower value 1.05 | locus YHR142W, strain chs7, stronger effect = lower value 1.03 | locus YJL092W, strain hpr5, stronger effect = lower value 1.02 | locus YJL095W, strain BCK1 (second series), stronger effect = lower value 1.02 | locus YJL095W, strain BCK1, stronger effect = lower value 1.06 | locus YJL115W, strain asf1, stronger effect = lower value 1.01 | locus YJL129C, strain trk1, stronger effect = lower value 1.03 | locus YJL154C, strain vps35, stronger effect = lower value 1.02 | locus YJL164C, strain tpk1, stronger effect = lower value 0.994 | locus YJL166W, strain qcr8, stronger effect = lower value 1.02 | locus YJL187C, strain SWE1, stronger effect = lower value 1.01 | locus YJR066W, strain TOR1, stronger effect = lower value 0.974 | locus YKL160W, strain elf1, stronger effect = lower value 0.996 | locus YKR026C, strain gcn3, stronger effect = lower value 1.02 | locus YKR091W, strain srl3, stronger effect = lower value 1.01 | locus YLL001W, strain dnm1, stronger effect = lower value 1.01 | locus YLL026W, stronger effect = lower value 1.02 | locus YLL041C, strain sdh2, stronger effect = lower value 1.01 | locus YLR027C, strain aat2, stronger effect = lower value 1.01 | locus YLR113W, strain HOG1, stronger effect = lower value 1.05 | locus YLR221C, strain rsa3, stronger effect = lower value 1.03 | locus YLR258W, strain gsy2, stronger effect = lower value 1.05 | locus YLR262C, strain YPT6 (second series), stronger effect = lower value 1.02 | locus YLR320W, strain mms22, stronger effect = lower value 1.03 | locus YLR342W, strain FKS1, stronger effect = lower value 1.03 | locus YLR357W, strain rsc2, stronger effect = lower value 1.05 | locus YLR370C, strain arc18, stronger effect = lower value 1.04 | locus YLR384C, strain iki3, stronger effect = lower value 1 | locus YML120C, strain ndi1, stronger effect = lower value 1.01 | locus YMR058W, strain fet3, stronger effect = lower value 1.02 | locus YMR125W, strain sto1, stronger effect = lower value 1.01 | locus YMR129W, stronger effect = lower value 1.01 | locus YMR205C, strain PFK2, stronger effect = lower value 1.02 | locus YMR231W, strain pep5, stronger effect = lower value 1.02 | locus YNL071W, strain lat1, stronger effect = lower value 1.02 | locus YNL183C, strain NPR1, stronger effect = lower value 0.974 | locus YNL209W, strain ssb2, stronger effect = lower value 1.01 | locus YNL248C, strain rpa49, stronger effect = lower value 1.06 | locus YNL322C, strain KRE1 (second series), stronger effect = lower value 1.02 | locus YNR049C, strain mso1, stronger effect = lower value 1.02 | locus YOR001W, strain rrp6, stronger effect = lower value 1.03 | locus YOR070C, strain gyp1, stronger effect = lower value 1.01 | locus YOR080W, strain dia2, stronger effect = lower value 1.02 | locus YOR083W, strain WHI5, stronger effect = lower value 1 | locus YOR106W, strain vam3, stronger effect = lower value 1 | locus YOR231W, strain MKK1, stronger effect = lower value 1.07 | locus YOR265W, strain rbl2, stronger effect = lower value 1.01 | locus YOR270C, strain vph1, stronger effect = lower value 1.06 | locus YOR290C, strain snf2, stronger effect = lower value 0.978 | locus YPL051W, strain arl3, stronger effect = lower value 1.03 | locus YPL078C, strain atp4, stronger effect = lower value 0.99 | locus YPL106C, strain sse1, stronger effect = lower value 1 | locus YPL240C, strain hsp82, stronger effect = lower value 1.02 | locus YPL256C, strain CLN2, stronger effect = lower value 1.04
